Measured values as given in PubChem BioAssay AID977607 (Broad Institute, 2014).
The whole screen tested about 1,500 compounds, of which about 460 (31%) were called active. Another 1% or so got no clear call; they are omitted.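 Rule for the calls: active = curve reaches 40% activation over neutral controls at an AC40 no higher than the top valid tested concentration; inconclusive = no clear call, values can overlap the other calls; inactive = signal moving opposite to the expected increase, and the rest.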 The list is a sample of the results. Entries with a potency or affinity are not part of this list.

assay: GLuc-reported insulin release enhancers, glucose-stimulated beta cells – cell-based, INS-1E, Gaussia luciferase, luminescence, cherry-pick, set 2, dose response (AID 977607); conditions: INS-1E GLuc insulin secretion reporter, 2-3 h, active compounds read high; at 35 µM, 100% = signal doubled over neutral wells unless noted;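 note: 0% = median of the plate neutral control wells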

Max activation, inactive:
CCSc1ccc2nnc(-c3ccc(F)cc3)n2n1 -17.1% [at 0.135 µM, 100% = signal doubled over neutral wells]
C=CCNc1sc(C(=O)C2CC2)c(N)c1C#N -24.8% [at 0.0016 µM, 100% = signal doubled over neutral wells]
COc1ccc(Nc2nc(NCc3cccs3)nc3ccsc23)cc1OC -40.6%
COCCNc1nc(NC(C)C)nc2ccsc12 -19.2% [at 0.046 µM, 100% = signal doubled over neutral wells]
Cc1cc(NC(=O)COC(=O)c2oc3c(Cl)cccc3c2C)no1 -17.9% [at 11 µM, 100% = signal doubled over neutral wells]
CCCOC(=O)Nc1ccc(S(=O)(=O)Nc2ncccn2)cc1 -14.1% [at 11 µM, 100% = signal doubled over neutral wells]
CCOC(=O)c1cnc2ccc(OCC)cc2c1N1CCN(c2ccccc2)CC1 -39.9%
O=C(c1cccc(F)c1)N1CCCc2ccccc21 -18.1% [at 0.015 µM, 100% = signal doubled over neutral wells]
CCOc1nc(Nc2ccccc2F)nc(OCC)n1 -23.2% [at 0.0016 µM, 100% = signal doubled over neutral wells]
COc1nc(Nc2ccccc2)nc(OC)n1 -12% [at 0.0016 µM, 100% = signal doubled over neutral wells]
COc1ccc(S(=O)(=O)Nc2cccc(-c3ccc4nncn4n3)c2)cc1F -16.1% [at 0.046 µM, 100% = signal doubled over neutral wells]
C=CCOc1cccc(C(=O)N2CCC(CCC(=O)NC3CC3)CC2)c1 -8.53% [at 1.2 µM, 100% = signal doubled over neutral wells]
C[C@@H]1CN([C@@H](C)CO)C(=O)c2cc(Br)cnc2O[C@H]1CN(C)C(=O)C1CC1 -19.6% [at 0.0016 µM, 100% = signal doubled over neutral wells]
NC(=O)C1CCN(c2nc(-c3ccccc3)nc3ccccc23)CC1 -15.2% [at 3.8 µM, 100% = signal doubled over neutral wells]
Cc1ccccc1Nc1c(-c2ccncc2)nc2ccc(Cl)cn12 -30.7%
COc1ccc(C(=O)c2ccc(OC)c(OC)c2)cc1 -16.7% [at 0.42 µM, 100% = signal doubled over neutral wells]
CCOC(=O)c1sc2nc(-c3ccccc3)ccc2c1N -12.9%
C[C@@H](NC(=O)C[C@@H]1C[C@@H]2c3cc(NC(=O)Nc4ccccc4F)ccc3O[C@@H]2[C@@H](CO)O1)c1ccccc1 34.4% [at 0.015 µM, 100% = signal doubled over neutral wells]
COc1ccc(-n2c(=S)[nH]c3cc(C(=O)Nc4ccc(OC)c(OC)c4)ccc3c2=O)cc1 -16.1% [at 0.0016 µM, 100% = signal doubled over neutral wells]
COc1ccc(C(=O)Nc2cccnc2Cl)cc1OC -21.1% [at 0.0016 µM, 100% = signal doubled over neutral wells]
O=S(=O)(c1ccc(-c2csc(Nc3ccc(Br)cc3)n2)cc1)N1CCCC1 -14.1% [at 0.42 µM, 100% = signal doubled over neutral wells]
O=C(Cc1csc(NC(=O)c2ccccc2)n1)NO -12.5% [at 0.42 µM, 100% = signal doubled over neutral wells]
CS(=O)(=O)N1CCCCC1c1cc(C(=O)Nc2cccc3c2CCCC3)no1 (stereo not drawn) -21.9% [at 0.0016 µM, 100% = signal doubled over neutral wells]
Cc1ccc(S(=O)(=O)NCc2csc(-c3cccs3)n2)cc1 -16% [at 0.42 µM, 100% = signal doubled over neutral wells]
COc1ccc(CCN(C)C(=O)C(CCSC)NC(=O)c2ccco2)cc1OC (stereo not drawn) 35.3%
Nc1nc(N)nc(-c2ccc(Cl)cc2)n1 24.3%
CC(C)(C)NC(=O)N1c2ccccc2Sc2ccccc21 -17.6% [at 0.42 µM, 100% = signal doubled over neutral wells]
CC(=O)c1c(C)oc2ccc(NS(=O)(=O)c3ccc(F)cc3C)cc12 -28.4%
CS(=O)(=O)c1nc(S(=O)(=O)c2ccc(Cl)cc2)c(N2CCCCCC2)s1 -34.1%
Cc1nc2ccccc2c(=O)n1CCCN1CCOCC1 -15.9% [at 0.046 µM, 100% = signal doubled over neutral wells]
COc1nc(-c2ccccc2)c2cc(C)ccc2n1 42.4% [at 1.2 µM, 100% = signal doubled over neutral wells]
Cc1ccc2c(c1)c(-c1ccccc1)nc1nncn12 -21.1% [at 1.2 µM, 100% = signal doubled over neutral wells]
CCN(CC)C(=O)n1c(Cc2ccccc2)nc2ccccc21 -14.4% [at 0.005 µM, 100% = signal doubled over neutral wells]
CCCc1cc2c(OC)ccc(O)c2c(=O)n1C -19.2% [at 0.42 µM, 100% = signal doubled over neutral wells]
CCOc1ccc(NC(=O)[C@@H](NC(=O)OCc2ccccc2)[C@@H](C)CC)cc1 -32.5% [at 11 µM, 100% = signal doubled over neutral wells]
CCCNC(=O)c1ccccc1NC(=O)COc1ccc(OC)cc1 -16% [at 11 µM, 100% = signal doubled over neutral wells]
COc1ccc(CCNC(=O)CCn2c(=O)c3ccccc3n(CC(=O)NCC3CCCO3)c2=O)cc1OC (stereo not drawn) 20.3% [at 0.135 µM, 100% = signal doubled over neutral wells]
CCN(CC)C(=O)Cn1c(=O)oc2ccccc21 -21.2%
Cc1nccn1-c1ncnc2sc3c(c12)CCCC3 -26.7% [at 0.046 µM, 100% = signal doubled over neutral wells]
COc1ccc(/C=N/NS(=O)(=O)c2ccccc2)cc1OC 16.8%
CCOC(=O)N1CCN(C(=O)COc2ccccc2OC)CC1 19.9% [at 11 µM, 100% = signal doubled over neutral wells]
C=CCc1ccc(OCCOc2ccc(/C=N/n3cnnc3)cc2OCC)c(OC)c1 -24.1% [at 0.046 µM, 100% = signal doubled over neutral wells]
COc1ccc(/C=N/NC(=O)CN(C2=NS(=O)(=O)c3ccccc32)c2ccccc2)cc1OC 23.5%
Cc1cc(C)c2c(C)nn(C3CCCCC3)c2n1 20.5%
CSc1ccc(C(=O)C2CCCN(C(=O)c3ccc4c(c3)no[n+]4[O-])C2)cc1 (stereo not drawn) -36.5%
CCOc1ccc(-c2nc(CSc3nnc(N)s3)cs2)cc1OC 23.2%
C=CCn1cnc2scc(-c3ccc(OC)cc3)c2c1=O -14.9% [at 1.2 µM, 100% = signal doubled over neutral wells]
COc1ccc(-c2nc(C(=O)O)cs2)cc1OC 28.2% [at 0.42 µM, 100% = signal doubled over neutral wells]
COc1ccc(CC(=O)O/N=C(\N)c2ccccc2)cc1OC -13.5% [at 0.005 µM, 100% = signal doubled over neutral wells]
COc1ccc(C(=O)O/N=C(\N)c2ccc(OC)c(OC)c2)cc1 -23.3% [at 0.135 µM, 100% = signal doubled over neutral wells]
COc1ccc(OCC(=O)NNC(=O)Cn2c(=O)cnc3ccccc32)cc1 -15.3% [at 1.2 µM, 100% = signal doubled over neutral wells]
CC(=O)NCCc1nc2ccccc2n1CCOc1cccc(C)c1 -27.1%
O=C(c1ccccc1)c1ccc2ccccc2n1 -22.9% [at 0.0016 µM, 100% = signal doubled over neutral wells]
O=C(Nc1ccccc1Oc1ccsc1C(=O)O)c1ccccc1F 23.2% [at 0.42 µM, 100% = signal doubled over neutral wells]
Cc1cc(C)cc(C(=O)NC(=S)Nc2ccc(-c3cc4ccccc4oc3=O)cc2)c1 14.9%
O=C(NCC1CCCO1)C1CCC(N2C(=O)c3ccccc3C2=O)CC1 (stereo not drawn) 17.8% [at 11 µM, 100% = signal doubled over neutral wells]
CC1CCN(C(=O)c2cccc(S(=O)(=O)N3CCN(c4ccccc4)CC3)c2)CC1 35.2% [at 0.0016 µM, 100% = signal doubled over neutral wells]
CN1CCN(NC(=O)c2cccc(S(=O)(=O)N3CCCCCC3)c2)CC1 33% [at 1.2 µM, 100% = signal doubled over neutral wells]
